# An excerpt weighted towards active compounds, which were near 8.8% of everything screened.
# HPGD inh: qHTS Assay for Inhibitors of HPGD (15-Hydroxyprostaglandin Dehydrogenase); 15-hydroxyprostaglandin dehydrogenase [NAD(+)] (Homo sapiens), P15428; hit rate 4.3% among 150,000; purified HPGD, NADH fluorescence kinetic, PGE2 substrate; Potency, µM, without a hit: at the highest dose activity change, negative = inhibition, actives largely listed as inhibitors; AID 894, 2007; active = well fitted inhibition curve with a large enough effect, not every such curve was filed as active; inconclusive = small, poorly fitted or top-dose-only effect, or another doubt; inactive = no such curve, though single readings can be large or run the other way; also: % is scaled to controls: 0 for no effect and ±100 for the full control effect
# Target sequence (P15428 whole entry, looked up): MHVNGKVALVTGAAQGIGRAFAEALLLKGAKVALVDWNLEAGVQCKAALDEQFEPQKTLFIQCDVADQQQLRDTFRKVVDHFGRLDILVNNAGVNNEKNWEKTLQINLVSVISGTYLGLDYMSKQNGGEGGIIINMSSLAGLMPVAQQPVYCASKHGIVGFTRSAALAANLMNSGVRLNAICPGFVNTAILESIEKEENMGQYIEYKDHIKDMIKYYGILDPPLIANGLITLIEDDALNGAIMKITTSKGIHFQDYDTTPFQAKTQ
#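 20 nM HPGD preincubated 15 min at room temperature with compound in 50 mM Tris-HCl pH 8, 0.01% Tween 20. Started with 1 mM NAD+ and 30 uM prostaglandin E2; NADH fluorescence (360/450 nm) read 5 times over 30-s intervals, last minus first.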
# HTT ATP protect: qHTS Multiplex Assay to Identify Dual Action Probes in a Cell Model of Huntington: Cytoprotection (ATP); Potency, µM (top dose mostly 56.4 µM), for inactives: cytoprotection (ATP increase), hits mostly activators; PC12 HTT-Q103 induced, cytoprotection, ATP luminescence, 40 h; AID 1471, 2008; hit rate 0.14% among 230,000; also: % of control where 0% means no effect; nearly all actives have a fitted effect of over 45% in size
#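 Readout: ATPlite luminescence (ATP level). Model: stable PC12, inducible Htt exon1 Q103-GFP. Inducer: tebufenozide, 100 nM final. Compounds: dose series. No G418 in medium.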
# ALDH1A1 inh: qHTS Assay for Inhibitors of Aldehyde Dehydrogenase 1 (ALDH1A1); Potency, µM (titrated, usually from 75.3 µM), for the others: top-dose activity, negative = inhibition, most hits filed as inhibitors; AID 1030, 2008; hit rate 7.3% among 220,000; Purified ALDH1A1, NADH fluorescence, propionaldehyde substrate; Aldehyde dehydrogenase 1A1 (Homo sapiens), P00352; active = well fitted inhibition curve with a large enough effect, not every such curve was filed as active; inconclusive = small, poorly fitted or top-dose-only effect, or another doubt; inactive = no such curve, though single readings can be large or run the other way;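 also: plate controls were no enzyme wells and a reference inhibitor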
# Target sequence (P00352 whole entry, looked up): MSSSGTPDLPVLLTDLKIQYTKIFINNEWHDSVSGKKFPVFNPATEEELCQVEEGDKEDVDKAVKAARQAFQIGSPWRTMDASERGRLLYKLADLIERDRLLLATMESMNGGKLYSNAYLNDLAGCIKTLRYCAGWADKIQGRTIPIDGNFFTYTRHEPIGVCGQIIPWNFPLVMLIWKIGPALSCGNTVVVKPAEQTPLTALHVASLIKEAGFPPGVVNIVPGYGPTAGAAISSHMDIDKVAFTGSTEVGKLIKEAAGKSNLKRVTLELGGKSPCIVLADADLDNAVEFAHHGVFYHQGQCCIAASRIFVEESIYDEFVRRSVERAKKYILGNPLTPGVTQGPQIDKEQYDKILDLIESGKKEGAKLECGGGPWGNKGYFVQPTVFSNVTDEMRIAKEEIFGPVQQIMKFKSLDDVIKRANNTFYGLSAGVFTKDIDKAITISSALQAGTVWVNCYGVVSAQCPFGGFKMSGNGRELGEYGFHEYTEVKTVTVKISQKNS
# HttQ103 aggreg: qHTS Multiplex Assay to Identify Dual Action Probes in a Cell Model of Huntington: Aggregate Formation (GFP); PC12 HttQ103-GFP aggregates, Acumen cytometry, 40 h; Potency, µM (doses to about 46.1 µM), without a hit: at the highest dose activity change, negative = inhibition, usual class: inhibitors; hit rate 1.1% among 220,000; AID 1688, 2009; also: % is scaled to controls: 0 for no effect and ±100 for the full control effect; nearly all actives have a fitted effect of over 60% in size
#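 Using laser scanning cytometry, GFP-positive aggregates were counted after lysis of PC12 cells induced with 100 nM tebufenozide to express HTT exon 1 Q103–GFP. Compounds were tested in titration.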
# LMNA splice mod: qHTS Assay for Modulators of Lamin A Splicing; HeLa LMNA splicing GFP/RFP minigene ratio, 48 h; Potency, µM (series often up to 46.1 µM), for inactives: at the highest dose ratio change, negative = inhibition, hits mostly inhibitors; hit rate 0.01% among 200,000; active = well fitted inhibition curve with a large enough effect in the signal ratio, with a control signal flat, not every such curve was filed as active; inconclusive = small, poorly fitted or top-dose-only effect, or effect the other way, or a change in a side signal; the % refers to the signal ratio; also: % is scaled to controls: 0 for no effect and ±100 for the full control effect
#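 S3 HeLa stable clones carrying a lamin A-EGFP splicing minigene plus DsRed2 were seeded at 600 cells/well in Opti-MEM with 2% FBS, pin-dosed and incubated 48 h at 37°C. Acumen cytometry (488 nm) gave the GFP/RFP total-intensity ratio.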
# Numbers without * were called inactive; ? = inconclusive; nt = not tested or not shown; ! = not confirmed by another sample; [ ] = another dose, or the depositor's remark. Unless noted, calls follow the shape of the dose curve; as a rule, active = well fitted curve in the direction sought with a large enough effect; inconclusive = small, poorly fitted or top-dose-only effect, or another doubt; inactive = no such curve, though single readings can be large; an effect the other way counts as inactive or inconclusive. Potency is read from the fitted curve at half-maximal effect.
SMILES,HPGD inh,HTT ATP protect,ALDH1A1 inh,HttQ103 aggreg,LMNA splice mod
O=C(NNC(=S)Nc1ccccc1)C1CC1,-2%,3%,4%,18%,-12%
CO[C@@H]1c2cc(F)ccc2/C(=C\CCOC(=O)C/C=C/c2ccccc2)[C@H]1C,-6%,-47%,-3%,nt,nt
O=C(c1ccc(Br)cc1)N1CCN(CCc2ccncc2)CC1,nt,nt,nt,nt,7%[46 µM]
CC1(C)CC(=O)C(C=NCc2ccccn2)=C(O)C1,-10%,-8%,-11%,9%,14%
O=C(/C=C/c1ccc(O)c(O)c1)c1ccccc1O,nt,-40%[10 µM],nt,-8%[9.22 µM],nt
O=C(NCCCN1CCCC1=O)c1ccc2c(=O)n(Cc3ccco3)c(=S)[nH]c2c1,-4%,7%[10 µM],13µM*,5%,-4%
c1ccc(Cc2nnc(N3CCOCC3)c3ccccc23)cc1,25µM*,-17%,-4%,0%[9.22 µM],5%
CC(=O)Nc1ccc(-c2cc(NC(C)=O)n(-c3ccccc3)n2)cc1,nt,12%,5%,32%,9%
CC(C)c1nc(N2CCN(C(=O)c3ccco3)CC2)c2c3c(sc2n1)CCCC3,?,-14%[10 µM],?,-15%,-4%
O=C(CSc1nc2ccccc2c(=O)n1Cc1ccccc1)NCc1ccco1,-23%,-4%,?,-14%,0%
CC(=O)NCCNc1nc(-c2ccccc2C(F)(F)F)nc2ccccc12,-17%,-15%,15%,nt,-4%
CC1CCCCN1S(=O)(=O)c1ccc(S(=O)(=O)N(Cc2ccccc2)Cc2ccco2)cc1 (configuration not stated),-11%,17%[10 µM],7.1µM*,-19%,-10%
Cc1cc(C(=O)COC(=O)C2=NNC(=O)CC2)c(C)n1-c1ccccc1,-19%,-22%,16µM*,-19%,7%
c1ccc2c(CN3CCN(Cc4c[nH]c5ccccc45)CC3)c[nH]c2c1,-12%,3%[10 µM],-11%[13.5 µM],nt,nt
N#C/C(=C(/O)c1ccc([N+](=O)[O-])cc1)c1nnc2n1CCCCC2,nt,-18%,?,32%,-16%[46 µM]
Cc1cc2nnc(SC3CCCCN(C(=O)c4ccc(F)cc4)C3=O)n2c2ccccc12 (configuration not stated),?,-30%,18µM*,11%,-2%
CN(Cc1ccccc1)C(=O)[C@H](Cc1ccc2ccccc2c1)NC(=O)[C@@H]1C[C@@H](O)CN1C(=O)c1cn(C)c2ccccc12,-8%,-58%,-17%,nt,nt
O=C(CN(Cc1cccs1)C(=O)CNS(=O)(=O)c1ccccc1)NCc1ccco1,-5%,2%[10 µM],20µM*,-19%,-12%
CCn1c(SCc2ccccc2)nnc1C1CCN(S(=O)(=O)c2ccc(OC)cc2)CC1,-12%,-16%,5µM*,-10%,-1%
Cc1ccc(/C=C(\NC(=O)c2ccccc2)C(=O)NCCc2ccccn2)o1,-18%,2%[0.074 µM],22µM*,8%,2%
CCN(CCNC(=O)C1CCN(Cc2nc(-c3cccc(Cl)c3)oc2C)CC1)c1ccccc1,-21%,-91%,-15%,10µM*,?
COCCn1c(SCC(=O)Nc2ccc(Cl)c(S(=O)(=O)N(C)C)c2)nc2ccccc21,-17%,-9%,32µM*,?,?
COc1ccc(NC(=O)N(Cc2cc3cc(C)ccc3[nH]c2=O)CC2CCCO2)cc1 (configuration not stated),nt,5%[10 µM],nt,5%[9.22 µM],nt
CCOC(=O)Cn1c(=O)c2c(nc(N3CCCCC3)n2Cc2ccccc2)n(C)c1=O,-10%,-37%,14µM*,0%,?
Cc1ccc2cc3cc(C(=O)N4CC(C)CC(C)C4)oc3nc2c1 (configuration not stated),16µM*,7%[10 µM],25µM*,4%,-7%
SMILES,HPGD inh,HTT ATP protect,ALDH1A1 inh,HttQ103 aggreg,LMNA splice mod
c1ccc(Cn2nnc3c(NCCN4CCOCC4)ncnc32)cc1,-26%,-9%[10 µM],?,5%,9%
Cc1c(Br)c([N+](=O)[O-])nn1CCCC(=O)Nc1sc2c(c1C(N)=O)CCC(C)C2 (configuration not stated),11µM*,-7%[10 µM],25µM*,5%,-5%
CC(=O)c1ccc(NC(=O)CN2C(=O)CCc3ccccc32)cc1,nt,nt,nt,nt,3%[46 µM]
COc1ccc(CCNC(=O)CC2SC(=NCCc3ccccc3)NC2=O)cc1OC (configuration not stated),-1%,-6%[10 µM],14µM*,15%,5%
COc1ccc2nc3sc(C(=O)NCc4cccs4)c(N)c3cc2c1,?,-35%,4µM*,3%,?
COc1cccc(C(=O)N(Cc2ccc(N(C)C)cc2)C2CCS(=O)(=O)C2)c1 (configuration not stated),-7%,-16%,14µM*,3%,4%
NCCCCNS(=O)(=O)c1cccc2c(Cl)cccc12,-19%,-8%[1.9 µM],-8%,nt,?
N#C/C(=C/c1ccccc1[N+](=O)[O-])c1nc(C2CC2)cs1,?,4%[10 µM],11µM*,6%,?
Cc1nnc2c(NC3CCCC3)nc3ccccc3n12,nt,-28%,?,2%,nt
NNC(=O)c1cc2cc3ccccc3nc2s1,nt,-60%,20µM*,-18%,nt
Cc1nn(-c2ccccc2)c(C)c1C(=O)OCC(=O)NC12CC3CC(CC(C3)C1)C2,-18%,-52%,8.9µM*,?,-4%
COc1ccc(Oc2ncc3nc(C)c(=O)n(CCc4ccccc4)c3n2)cc1,-5%,-5%,0.22µM*,nt,nt
O=C(CSc1nc2ccc(NC(=O)CSc3nnnn3Cc3ccccc3)cc2s1)Nc1ccccc1,?,11%[10 µM],13µM*,10%,-5%
Cc1ccc(C(=O)N/C(=C\c2ccco2)C(=O)NCCc2c[nH]c3ccccc23)cc1,0%,nt,-10%,9%,-2%
CCOc1ccc(N(C)C(=O)C2CCN(S(=O)(=O)c3c(C)noc3/C=C/c3ccc(C)cc3)CC2)cc1,nt,nt,nt,nt,6%[46 µM]
Cc1ccc(-n2c(-c3ccccc3)n[nH]c2=S)cc1,?,21%[1.9 µM],32µM*,-23%,-1%
O=C(Nc1ccc2nc3n(c(=O)c2c1)CCCC3)c1cc([N+](=O)[O-])ccc1F,-5%,-10%[10 µM],?,14µM*,?
COC(=O)c1ccccc1COn1c(=O)c(C)[n+]([O-])c2ccccc21,-4%,11%,22µM*,?,-3%
COc1ccc(-c2cc(C(F)(F)F)nc(SCC(=O)Nc3sc4c(c3C#N)CCC4)n2)cc1,?,13%[10 µM],?,?,-3%
O=C(O)c1cc2c(ccc3ccccc32)o1,?,-36%,-2%,18µM*,9%
CN1CCN/C1=C(/C(Cl)=C(Cl)Cl)[N+](=O)[O-],nt,-27%,4%,16µM*,nt
Oc1c(C(Nc2ccccn2)c2cccnc2)cc(Cl)c2cccnc12 (configuration not stated),-4%,-59%[10 µM],?,7.1µM*,?
CCn1c2ccccc2c2cnc(N=CN(C)C)c(C#N)c21,-30%,-73%,?,8.9µM*,-10%
Cn1cccc1CC(=O)NNC(=S)Nc1ccc(Cl)cc1Cl,11µM*,21%[10 µM],10µM*,22%,-14%
